Assay outcomes from PubChem BioAssay.
Compounds with a hit are over-represented: about 21% of the library has one in this group of screens.
Pf growth 48h: inhibits P. falciparum growth in the first generation, 48 h. hit rate 5.9% among 310,000. Potency, µM (top dose mostly 28.7 µM), without a hit: top-dose activity change, negative = inhibition, most hits filed as inhibitors. P. falciparum luciferase growth in erythrocytes, 48 h; note: potency is the fitted concentration of half-maximal effect; % is set by controls: 0 for no effect and ±100 for the full control effect
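Growth was read as firefly luciferase luminescence after a 48 h, 37 C, 5% CO2 exposure of compounds to reporter-bearing P. falciparum cultures (0.1% parasitemia, 2% hematocrit final) in Albumax-supplemented RPMI 1640.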
Pf growth 96h: inhibits malaria parasite growth, 96 h; P. falciparum luciferase reporter growth, 96 h; Potency, µM (highest dose often 28.7 µM), without a hit: at the highest dose activity change, negative = inhibition, actives largely listed as inhibitors; hit rate 6.9% among 320,000; AID 504834; note: potency is the fitted concentration of half-maximal effect; % is set by controls: 0 for no effect and ±100 for the full control effect
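Parasite growth measured via integrated firefly luciferase reporter in P. falciparum. Infected erythrocytes at 2% hematocrit, 0.05% parasitemia final were treated 96 hours at 37 C under 5% CO2, and luminescence was read.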
HCV inhibitor: HCV inhibition. Huh7.5.1 HCVcc-Cre infection, luciferase reporter, 44 h. Potency, µM (highest dose often 41.8 µM), for the others: at the top dose activity change, negative = inhibition, actives largely listed as inhibitors. hit rate 3.4% among 340,000; note: potency is the fitted concentration of half-maximal effect; % is set by controls: 0 for no effect and ±100 for the full control effect
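A cell-based infection assay in which seeded cells (1,000 per well) receive test compound after 4 h, are inoculated with HCVcc-Cre at approximately 0.5 moi, and are incubated 44 h before luminescence detection.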
HCMV antiviral: human cytomegalovirus inhibition; AID 1259415; HFF cells, HCMV-luciferase reporter, 72 h; stronger effect = lower value; activity change, negative = inhibition, % at 57.5 µM; hit rate 4.5% among 410,000; in the data active = activity change below about -60%; inconclusive = no clear call, values can overlap the other calls; inactive = above about -39%; note: % is set by controls: 0 for no effect and ±100 for the full control effect
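HFF cells seeded 16 h at 37C, treated with compounds, infected with luciferase-reporter HCMV at MOI 1 PFU/cell; luciferase read at 72 h post infection, normalized to buffer-only and Salinomycin controls.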
Shiga toxin inh: blocks Shiga toxin action in Vero cells. Vero cells, Shiga toxin protein synthesis inhibition reporter. hit rate 9.2% among 290,000. inhibition, % at 38.7 µM. AID 2315; in the data active = inhibition mostly above about 28%, no sharp cut-off; inactive = mostly below about 43%; note: 0% is about no effect
Cycloheximide cs: affects cycloheximide protein synthesis inhibition readout, counter-screen | cell reporter, cycloheximide protein synthesis inhibition counterscreen | max response, % | hit rate 12% among 300,000 | AID 2314; in the data active = max response mostly above about 13%, no sharp cut-off; inactive = mostly below about 14%; note: read at 38.3 µM for the half of the compounds with a filed dose; 0% is about no effect
The depositor's hits bear a star; i = inactive; ? = inconclusive; · = no result given; + = active, no number. Unless noted, calls come from the whole dose curve; as a rule, active = well fitted inhibition curve with a large enough effect; inconclusive = small, poorly fitted or top-dose-only effect, or another doubt; inactive = no such curve, though single readings can be large or run the other way.

SMILES | Pf growth 48h | Pf growth 96h | HCV inhibitor | HCMV antiviral | Shiga toxin inh | Cycloheximide cs
CCOc1ccc(NC(=O)N2CCC(CN3CCCCCC3)CC2)cc1 | · | · | · | 31 | · | ·
COc1cccc(F)c1C(C[N+](=O)[O-])c1c(N)n(C)c(=O)n(C)c1=O (configuration not stated) | ? | 13µM* | 7.9µM* | -100* | -17 | -5
CCCNC(=O)c1ccc2c(c1)nc1n2CCCCC1 | · | · | · | 48 | · | ·
Cc1ccc2nc(Cl)c3cc(C(=O)N4CCCCC4)sc3c2c1 | · | · | · | -3 | · | ·
COc1ccc(NC(=O)C(c2ccc(OC)cc2)N(C)C(=O)CC2NC(=O)NC2=O)cc1 (configuration not stated) | 16% | 12µM* | -4% | 23 | -12 | 1
C/C=C/c1ccc(OCC(=O)OCC)c(OC)c1 | ? | 15% | 7% | 55 | 37 | 14*
O=C(c1ccc(Cl)c(S(=O)(=O)N2CCCCC2)c1)N1CCN(Cc2ccccc2)CC1 | 18% | ? | ? | -61* | -16 | -4
Cc1cc(=O)n2nc(N3CCC(C(=O)Nc4ccc(C(C)C)cc4)CC3)sc2n1 | · | · | · | -2 | · | ·
COc1ccc(NC(=O)CSc2nc3[nH]c(=O)cc(O)c3s2)cc1OC | 1% | ? | -2% | 4 | · | ·
O=C1Nc2ccc(C(=O)O)c(O)c2C1=O | · | · | 7% | 11 | · | ·
Oc1c(C(c2ccccn2)N2CCCCC2)cc(Cl)c2cccnc12 (configuration not stated) | ? | ? | 10µM* | 44 | 20 | -1
Cc1ccccc1C(=O)NNC(=O)c1cccc(Br)c1 | 29% | 9% | 10% | -28 | · | 5
Cc1ccc(C)c(N2CCN(CC(=O)Nc3ccc([N+](=O)[O-])cc3C(=O)Nc3ccccc3F)CC2)c1 | ? | 2.3µM* | -3% | 5 | -14 | -6
COc1cc(/C=C(/C#N)c2ccc(F)cc2)ccc1OCc1ccc(C(=O)O)o1 | -4% | · | 1% | 6 | 19 | 1
CC(CC(=O)NNC(=O)c1cccc(Cl)c1)c1ccccc1 (configuration not stated) | -1% | 24% | 0% | -35 | 29 | 2
Nc1c(S(=O)(=O)c2ccccc2)c2nc3ccccc3nc2n1/N=C/c1cccc(O)c1 | -25% | 4% | 14µM* | -101* | -17 | -11
COC(=O)c1cc(S(=O)(=O)N2CCN(c3ccc(OC)cc3)CC2)c[nH]1 | · | · | · | -21 | · | ·
O=C(CCS(=O)(=O)c1cc2c(cc1Cl)NC(=O)CO2)NCc1ccccc1 | 27% | ? | 17% | -20 | -8 | -4
O=c1c2c3nc4ccccc4nc3n(Cc3ccccc3)c2ncn1Cc1ccco1 | 10µM* | · | ? | 1 | 5 | 7
COc1ccc(C(=O)Nc2cccnc2Sc2ccc(Cl)cc2)cc1 | ? | 9% | 8% | -19 | 47* | 27*
O=C(O)C(=O)/C(=C\c1ccc(Cl)cc1)c1ccc2ccccc2n1 | 378% | i | 15% | 48 | 166* | 30*
CCOc1nc(-c2ccc(C)cc2)ccc1-c1noc(-c2ccccc2F)n1 | · | · | · | 0 | · | ·
COc1cc(/C=N/N=C(/N)c2nonc2N)cc(Br)c1OCc1cccc(C)c1 | ? | · | ? | -12 | 23 | 21*
O=C(O)C1CC(c2ccccc2)=Nc2ccccc2S1 (configuration not stated) | ? | 39% | 4% | 25 | 72* | 58*
COc1ccc(OC)c(S(=O)(=O)CC(O)CS(=O)(=O)c2ccccc2)c1 (configuration not stated) | -2% | 36% | 8% | -4 | -5 | -1
Cc1cc(-c2nc3ncccc3o2)ccc1N | 186% | ? | -15% | 55 | 85* | 45*
Cc1cc(C)c2nc(NNC(=O)c3ccc(S(=O)(=O)N4CC(C)CC(C)C4)cc3)sc2c1 (configuration not stated) | 2.6µM* | 1.9µM* | 7.1µM* | -98* | 11 | 2
CCc1sc(C(=O)Nc2nc(C)cs2)cc1C | -84% | -97% | ? | 29 | 76* | 26*
O=C(N[C@H]1CC[C@@]23CCCN2C(=O)CCC[C@H]3[C@H]1Cc1ccccc1)c1cccc(C(F)(F)F)c1 | · | · | · | -1 | · | ·
CC(OC(=O)CSc1ccccc1)C(=O)NC1CCCCC1C (configuration not stated) | -7% | 59% | 3% | -39 | · | ·
